Bioassay records: PubChem BioAssay, several laboratories
An excerpt weighted towards active compounds, which were near 5.1% of everything screened.
RAM inhibit = inhibitors of the yeast RAM network. actives 1.8% (n = 190,000). inhibition, % at 50 µM. AID 868. S. cerevisiae dse1pr::URA3 reporter, 5-FOA growth OD615, 2 d; analog-sensitive cbk1-as2 kinase mutant strain;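 active means inhibition above a set limit, 3 SD over mean compound inhibition, cut at about 8.4% in these data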;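 further: 0% = DMSO-only wells with no growth and 100% = 10 µM 1-NA-PP1 full growth; inhibition rescues growth on 5-FOA so higher OD means more RAM inhibition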
ROMK primary = modulators of human ROMK potassium channel. P48048. Tet-inducible ROMK, thallium flux fluorescence; actives lie on both sides. B-score at 10 µM. actives 2% (n = 130,000);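 active means signal ratio slope over the read window, or its plate-corrected B-score, at least 3 SD from the plate mean, either direction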;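 further: B-score of the F/F0 ratio slope over 7 to 12 s after thallium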
S1P3 antag = blocks the human S1P3 receptor; Q99500; CHO S1P3 NFAT-BLA reporter, FRET fluorescence, antagonist mode; inhibition, % at 4.98 µM; actives 0.27% (n = 170,000); AID 485;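 active means inhibition above the plate cutoff, the mean inhibition of test wells on that plate plus 3 SD, cut at about 28% in these data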;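 further: cells challenged with S1P at its EC80 of 0.8 µM; blue over green emission ratio from cleaved BLA substrate after 4 h stimulation; 0% = S1P-stimulated wells and 100% = unstimulated DMSO-only wells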
S1P4 antagonist = human S1P4 receptor antagonism; O95977; S1P4-expressing cells, antagonist mode, reporter read-out; inhibition, % at 4.98 µM; actives 0.26% (n = 220,000); AID 1510; in the data active means inhibition above about 29%;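 further: 0% = wells stimulated with agonist and 100% = vehicle wells without agonist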
S1P4 ag = agonists of human S1P4 receptor. O95977. actives 0.35% (n = 220,000). activation, % at 4.98 µM. S1P4-expressing cell line, agonist reporter assay; in the data active means activation above about 11%;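 further: 0% = DMSO vehicle and 100% = reference agonist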
KCC2 mod = modulators of human KCC2 chloride dependent transport; Q9H2X9; KCC2 cells, thallium flux FluoZin-2 fluorescence; B-score of Tl+ flux slope (higher = more flux/activation; lower = inhibition) at 10 µM; actives 2.2% (n = 190,000);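 active means thallium flux slope and its plate-corrected score both differing from the plate sample mean at a set confidence after two filtering rounds, in either direction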;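 further: slope of fluorescence scaled to starting intensity during 10 to 20 s after thallium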
Target sequence (Q9H2X9 whole entry, looked up): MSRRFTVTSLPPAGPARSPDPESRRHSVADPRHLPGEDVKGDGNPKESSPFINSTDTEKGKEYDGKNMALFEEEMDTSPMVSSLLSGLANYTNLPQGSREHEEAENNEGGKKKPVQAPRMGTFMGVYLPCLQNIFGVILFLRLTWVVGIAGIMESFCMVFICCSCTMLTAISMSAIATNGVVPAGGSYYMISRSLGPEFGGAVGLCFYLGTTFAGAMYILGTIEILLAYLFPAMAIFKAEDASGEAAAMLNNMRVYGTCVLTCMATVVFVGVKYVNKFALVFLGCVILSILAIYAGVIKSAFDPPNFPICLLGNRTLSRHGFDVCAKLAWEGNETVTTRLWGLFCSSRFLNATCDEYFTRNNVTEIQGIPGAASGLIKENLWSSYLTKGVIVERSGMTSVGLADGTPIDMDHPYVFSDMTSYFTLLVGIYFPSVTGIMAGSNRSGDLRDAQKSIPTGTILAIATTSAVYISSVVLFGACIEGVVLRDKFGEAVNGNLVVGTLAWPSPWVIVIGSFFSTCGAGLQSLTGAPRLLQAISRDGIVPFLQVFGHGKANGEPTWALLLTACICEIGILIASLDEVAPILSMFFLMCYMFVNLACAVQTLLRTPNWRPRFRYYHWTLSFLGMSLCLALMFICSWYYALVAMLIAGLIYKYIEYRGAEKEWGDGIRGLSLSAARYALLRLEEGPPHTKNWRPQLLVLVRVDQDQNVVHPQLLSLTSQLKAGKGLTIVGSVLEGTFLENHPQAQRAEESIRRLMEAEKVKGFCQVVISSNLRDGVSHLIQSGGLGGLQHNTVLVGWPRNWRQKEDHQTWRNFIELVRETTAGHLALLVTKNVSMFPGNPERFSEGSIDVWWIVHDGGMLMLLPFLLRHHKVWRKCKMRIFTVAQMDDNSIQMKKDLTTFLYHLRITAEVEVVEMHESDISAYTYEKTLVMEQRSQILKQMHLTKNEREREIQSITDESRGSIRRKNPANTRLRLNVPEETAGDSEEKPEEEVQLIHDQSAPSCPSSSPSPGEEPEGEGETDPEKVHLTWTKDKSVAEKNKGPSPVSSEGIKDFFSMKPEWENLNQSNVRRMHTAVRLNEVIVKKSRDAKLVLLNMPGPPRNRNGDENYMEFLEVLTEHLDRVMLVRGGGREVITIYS
KCC2 secondary = confirmation of human KCC2 transport modulators. shares compounds with KCC2 mod. HEK293-KCC2, thallium flux, FluoZin2 fluorescence; active compounds read high. normalised thallium flux (F/F0 slope) at 10 µM. actives 15% (n = 3,700). AID 1713;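 active means thallium flux slope above the same plate's solvent-only control mean plus 3 SD; inconclusive means the two replicate wells disagree; inactive means no significant difference from solvent-only control wells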
KCC2 bumet counter = thallium flux despite bumetanide block in KCC2 cells, secondary assay 3; AID 1714; normalized thallium flux at 10 µM; shares compounds with KCC2 mod; HEK293-KCC2 + bumetanide/ouabain, thallium flux FluoZin2; active compounds read high; actives 49% (n = 3,700);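 active means thallium entry rate above the same plate's blocked-transporter control wells by more than 3 SD; inconclusive means the two repeat wells disagree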;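 further: raw slope of fluorescence over initial fluorescence between 10 and 20 s after thallium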
KCC2 secondary2 = confirmation of human KCC2 transport modulators; shares compounds with KCC2 mod; HEK293-KCC2, thallium flux FluoZin2 fluorescence; actives lie on both sides; F/F0 rise rate, 10–20 s post-thallium; normalized thallium flux at 10 µM; actives 23% (n = 3,700); AID 1715;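 active means thallium flux slope more than 3 SD above or below the plate's solvent-only control mean, mostly below; inconclusive means the two repeat wells disagreed; inactive means no significant shift from solvent-only controls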;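 further: raw slope with 0.1% DMSO as baseline and bumetanide as block control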
HEK counter1 = parental HEK flux effect, counter-screen; shares compounds with KCC2 mod; HEK293 parental cells, thallium flux FluoZin2, ouabain; baseline-ratio fluorescence slope, 10–20 s after thallium; actives 46% (n = 3,700); thallium flux rate (normalised fluorescence) at 10 µM; AID 1716;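 active means thallium flux rate significantly above the same plate's solvent-only control wells, beyond their mean plus 3 SD; inconclusive means the two replicate wells gave conflicting results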
KCC2 retest ouab = KCC2 (human) modulation, ouabain retest; shares compounds with KCC2 mod; HEK293-KCC2, thallium flux FluoZin2 fluorescence; bidirectional: low = inhibitor, high = activator; raw Tl+ flux slope (below DMSO = inhibition, above = activation) at 10 µM; actives 48% (n = 3,700);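 active means thallium flux slope beyond 3 SD from same-plate DMSO control mean in most replicates, usually higher, sometimes lower; inconclusive means repeat tests gave conflicting results; inactive means no significant difference from controls in most replicates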;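 further: slope of initial-normalized fluorescence between seconds 10 and 20 after thallium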
HEK293 Tl flux2 = counter-screen for KCC2 modulators: effect in parental HEK293 cells; shares compounds with KCC2 mod; thallium flux FluoZin-2 fluorescence slope; thallium flux slope at 10 µM; actives 33% (n = 3,700); AID 1718;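 active means thallium flux slope above the same plate's solvent-control mean plus 3 SD in both duplicate wells; inconclusive means duplicate wells that disagreed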;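 further: run without ouabain in cells lacking the KCC2 cotransporter; slope of fluorescence scaled to its starting value between 10 and 20 s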
* = called active by the depositor; ? = inconclusive; / = no result shown.

SMILES | RAM inhibit | ROMK primary | S1P3 antag | S1P4 antagonist | S1P4 ag | KCC2 mod | KCC2 secondary | KCC2 bumet counter | KCC2 secondary2 | HEK counter1 | KCC2 retest ouab | HEK293 Tl flux2
Cc1cc(NC(=O)CSc2nc(C(C)C)nc3sc(C)c(C)c23)no1 | 5.1 | 0.0146 | -5.5 | -3.4 | -3.5 | 9.31* | ? | 0.034* | 0.038 | 0.0168* | ? | 0.0122*
CCCc1nc2ccccc2n1Cc1ccccc1OC | 0.1 | / | 2.1 | -32.8 | 2.2 | / | / | / | / | / | / | /
C=C(C)CSc1nc2ccccc2[nH]1 | -0.1 | -0.616 | -3.0 | -5.1 | 3.1 | -0.0491 | / | / | / | / | / | /
CC1Cc2ccccc2N1C(=O)CSc1nnc2n1C(C)(C)Cc1ccccc1-2 (stereo unspecified) | 1.5 | / | 4.3 | -7.8 | -0.6 | -5.57* | 0.00583 | ? | 0.0237* | 0.00733 | ? | 0.0108
O=C(O)CSc1ncnc2sc3c(c12)CCCC3 | -1.9 | -0.107 | -11.8 | -16.3 | 5.3 | 11.6* | 0.00605 | 0.00651* | ? | 0.00993* | 0.0176 | 0.00928
COC(=O)NNC(=O)COc1ccc2ccccc2c1Br | 2.8 | -0.36 | -14.2 | -6.0 | -0.5 | -2.49 | / | / | / | / | / | /
CC(=O)c1cc(NC(=O)c2ccc(Cl)cc2)c(=O)oc1/C=C/N(C)C | 0.3 | / | / | 0.0 | -0.9 | -3.02* | ? | -0.0026* | 0.0205* | 0.0027* | 0.00804* | 0.00481*
O=C(CSc1ccc2c(c1)OCCO2)Nc1ncc(Cl)cc1Cl | 0.3 | / | / | -16.7 | -1.8 | -0.827 | / | / | / | / | / | /
C=CCn1c(SCc2ccccc2Cl)nnc1-c1sc2nc(C)cc(C)c2c1N | / | / | 0.3 | -3.8 | 0.0 | -0.558 | / | / | / | / | / | /
COc1ccc(NC(=O)N2CCN(c3ccc([N+](=O)[O-])cc3)CC2)cc1 | 6.2 | -0.18 | 4.5 | -10.7 | -0.1 | 0.458 | / | / | / | / | / | /
O=C(OCn1ncc(Cl)c(Cl)c1=O)c1cccc(C(F)(F)F)c1 | 3.1 | / | / | 34.0* | -3.9 | / | 0.00915 | ? | 0.033 | 0.0059* | 0.0152* | 0.0118
CC(=O)c1c(CC(=O)O)[nH]n(-c2nc3ccccc3s2)c1=O | 1.5 | 0.133 | / | -10.7 | 0.2 | 1.44 | / | / | / | / | / | /
COc1ccc(O[C@H]2C=C[C@@H](c3ccccc3)O[C@@H]2COC(=O)CC/C(C)=N/OC[C@@H](O)COCc2ccco2)cc1 | 7.1 | -2.22 | -14.0 | 14.9 | -0.7 | -0.724 | / | / | / | / | / | /
N#C/C(=C\c1ccc(-c2cccc([N+](=O)[O-])c2)o1)C(=O)Nc1nc(-c2cccs2)cs1 | / | / | 4.2 | -6.2 | 0.7 | 4* | 0.00964 | 0.00986* | 0.033 | 0.0183* | ? | 0.0115
O=C(Nc1cccc2ccccc12)N1CCN(c2ncccn2)CC1 | 1.1 | -1.8 | -20.3 | 7.1 | 0.8 | -4.06* | 0.0111 | ? | 0.0325 | 0.00843 | 0.0183 | 0.0106
O=C(COC(=O)c1ccc(Cl)nc1)Nc1ccc2c(c1)OCO2 | 2.3 | 0.145 | -10.6 | -11.1 | 1.2 | -1.92 | / | / | / | / | / | /
Cc1cccc(Cc2cnc(N3C(=N)SC(c4ccccc4)C3=O)s2)c1 (stereo unspecified) | 4.8 | 0.00464 | -2.1 | -8.9 | 1.3 | 1.39 | / | / | / | / | / | /
CCOc1[nH]n(-c2ccccc2)c(=O)c1C=Nc1ccc(OC)cc1 | 9.0* | -0.451 | 7.0 | -7.1 | 1.8 | 4.12* | 0.00656 | 0.0103* | 0.032 | 0.00931* | 0.021 | ?
C/C(=N\NC(=O)c1ccccc1O)C1C(=O)c2ccccc2C1=O | 2.6 | 1.02 | / | -11.8 | 4.7 | -3.84* | 0.00688 | 0.00548 | 0.0291 | ? | 0.0151* | 0.00896
CC(=O)Oc1cc2c3c(c1)/C(=C1/SC(=S)NC1=O)C(=O)N3C(C)(C)C=C2C | / | / | -9.4 | -12.2 | -0.7 | 11.6* | 0.0108 | 0.0621* | 0.0333 | 0.0169* | 0.0236 | 0.0108
CCOC(=O)N/N=C(\CCC(=O)O)c1cccs1 | / | / | -12.6 | 7.3 | 0.2 | 7.24* | 0.00944 | 0.00586 | 0.0332 | 0.00751 | 0.02 | 0.0105
COc1cc(C(=O)NNC(=S)NC(=O)c2ccc(F)cc2)cc(OC)c1OC | / | 0.231 | -14.7 | 6.4 | 0.2 | 6.54* | 0.0114 | 0.015* | 0.0333 | 0.0137* | ? | 0.0116
O=C(/C=N/NC(=O)c1ccc(Cl)cc1Cl)c1ccccc1 | / | / | 10.3 | -11.8 | 0.7 | 91.2* | 0.00622 | 0.101* | 0.0622* | 0.0485* | 0.0756* | 0.0386*
NC(=O)C1CCN(CC(=O)NC(=O)NC2CCCC2)CC1 | -0.6 | 0.355 | -16.5 | -0.1 | 1.2 | 0.157 | / | / | / | / | / | /
Cn1cc(Cl)c(C(=O)NC(=S)Nc2sc3c(c2C#N)CCCCC3)n1 | 2.1 | 0.173 | -1.2 | 4.4 | -4.0 | 10.7* | 0.00741 | 0.0207* | ? | 0.019* | 0.0333* | 0.0209*
SMILES | RAM inhibit | ROMK primary | S1P3 antag | S1P4 antagonist | S1P4 ag | KCC2 mod | KCC2 secondary | KCC2 bumet counter | KCC2 secondary2 | HEK counter1 | KCC2 retest ouab | HEK293 Tl flux2
COc1ccccc1OCCN(C#N)c1nc(N(C)C)nc(N(C)C)n1 | 0.2 | / | -7.2 | -8.7 | 1.3 | -0.616 | / | / | / | / | / | /
O=C(c1ccc(Cl)cc1)c1cnc2ccccn12 | 2.9 | -0.208 | / | 7.5 | -1.8 | -3.39* | 0.00702 | 0.00465 | 0.0296 | 0.00801 | 0.0182 | 0.0103
CCCNc1nc(C)cc(-c2cc(-c3ccc(Cl)cc3)on2)n1 | / | / | / | / | / | -0.394 | / | / | / | / | / | /
COCCCNCC(=O)Nc1ccc(OC(F)(F)F)cc1 | 1.9 | / | / | -12.4 | 0.7 | 3.65* | 0.00911 | 0.00622 | 0.0295 | 0.00715 | 0.0269 | 0.0098
CN1CCN(CC(=O)Nc2nc(-c3ccccc3)cs2)CC1 | 1.2 | -0.337 | / | -13.3 | 0.1 | / | 0.00817 | 0.00874* | 0.032 | 0.00875 | 0.0213 | 0.0106
O=C(/C=C/c1ccco1)NC(=S)Nc1ccccc1N1CCOCC1 | 0.9 | -0.927 | / | -5.2 | -0.5 | -0.755 | / | / | / | / | / | /
O=C(Nc1nc2ccc(F)cc2s1)c1ccccn1 | 1.8 | 0.866 | 11.2 | 4.5 | 0.1 | 60.4* | 0.00609 | 0.0965* | 0.0613* | 0.0563* | 0.0761* | 0.0523*
CCn1c(CNC(=O)COc2ccc(C(C)C)cc2)nnc1SCC(=O)Nc1cc(F)ccc1C | 2.9 | / | / | -1.2 | 0.8 | / | 0.00809 | 0.00639 | 0.0346 | ? | 0.017* | 0.0119
